Results on 26 molecules are retold here after PubChem BioAssay (Tox21).

Results filed as inconclusive are left out. Where a call stands in place of a potency, no number is given. The source made the active and inactive calls. Calls follow the shape of the dose curve; as a rule, active = well fitted cell-killing curve with a large enough effect in the repeat runs; inconclusive = weak or mixed curves, or effect the other way; inactive = no such curve, though single readings can be large or run the other way.

This test in a line: qHTS assay to identify small molecule agonists of the vitamin D receptor (VDR) signaling pathway - cell viability counter screen (AID 743224). Also: nearly all actives have a fitted effect of over 50% in size. To be noted: VDR-bla HEK293T viability, CellTiter-Glo luminescence, 16 h; series mostly up to 62.6 µM. In outline:
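Cells: VDR-bla, 2,000/well, settled 4 h. Treatment: compounds in DMSO, 16 h, 37C/5% CO2. Readout: CellTiter-Glo luminescence after 30 min RT.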
Consider `CN(CC1(C)CCCO1)S(=O)(=O)c1ccc(Cl)c(S(N)(=O)=O)c1` (stereo unspecified), for which the Potency entry is “inactive”.

With `OCc1ccccc1O`, the Potency result is “inactive”.

For `CN1C(=O)CC(c2ccccc2)C1=O` (stereo unspecified), the Potency entry was “inactive”.

Consider `Cc1c(C(=O)NCCO)[n+](=O)c2ccccc2n1[O-]`, for which the Potency entry was “inactive”.

With `O=S(=O)(O)C(F)(F)F`, the Potency entry was “inactive”.

Turning to `CCCCC1CCC(=O)O1` (stereo unspecified), the Potency result is “inactive”.

For `CCOc1ccc(NC(N)=O)cc1`, the Potency result is “inactive”.

Regarding `NC/C=C/C(=O)O`, the Potency entry is “inactive”.

Regarding `CCCCC(=O)O[C@]1(C(=O)CO)[C@H](C)C[C@H]2[C@@H]3CCC4=CC(=O)C=C[C@]4(C)[C@@]3(F)[C@@H](O)C[C@@]21C`, the Potency result is “inactive”.

For `CCCCc1ccc2nc(NC(=O)OC)[nH]c2c1`, the Potency entry is “inactive”.

With `CC(C)CC(=O)OCc1ccccc1`, the Potency result is “inactive”.

On to `CN(CCCN1c2ccccc2CCc2ccccc21)CC(=O)c1ccc(Cl)cc1`, for which the Potency result was “inactive”.

For `CCNCCO`, the Potency result was “inactive”.

Turning to `CCCCNc1ccc(C(=O)OCCN(CC)CC)cc1`, the Potency result was “inactive”.

As for `CCOC(=O)NCCC[Si](OCC)(OCC)OCC`, the Potency entry is “inactive”.

Take `Cc1ccc([N+](=O)[O-])c(N)c1`: the Potency entry was “inactive”.

`N#Cc1ccc(C(c2ccc(C#N)cc2)n2cncn2)cc1`: the Potency entry was “inactive”.

`O=C1CCC(C2CCCCC2)CC1`: the Potency result was “inactive”.

Turning to `NC(=O)NS(=O)(=O)c1ccc(Cl)cc1`, the Potency result was “inactive”.

For `CCCCCCCCOC(=O)CCCCCCCCC(=O)OCCCCCCCC`, the Potency result was “inactive”.

In the case of `OCCN(CCO)c1ccccc1`, the Potency entry was “inactive”.

With `OCC(CBr)(CBr)CBr`, the Potency result was “inactive”.

As for `CCCNC(C)C(=O)Nc1c(C)csc1C(=O)OC` (stereo unspecified), the Potency entry is “inactive”.

Consider `CC1=C(O)C(=O)OC1C` (stereo unspecified), for which the Potency result was “inactive”.

In the case of `O=C1CCCc2ccccc21`, the Potency result is “inactive”.

As to `COC(C)CCO` (stereo unspecified), the Potency result was “inactive”.
